Screening data as filed in PubChem.
TDP1 cell noCPT – qHTS for Inhibitors of human tyrosyl-DNA phosphodiesterase 1 (TDP1): qHTS in cells in absence of CPT; DT40 Tdp1-/- hTDP1 cells, no CPT, ATP luminescence, 48 h; Potency, µM (highest dose often 46.2 µM), inactives show top-dose activity change, negative = growth inhibition, hits mostly inhibitors; hit rate 15% among 420,000; AID 686978, 2013; further: potency means the concentration at half of the fitted maximal effect; nearly all actives have a fitted effect of over 55% in size
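Chicken DT40 Tdp1-/- cells complemented with human TDP1, screened without camptothecin (DMSO vehicle only), 400 cells/well. Compounds pin-transferred, cells incubated at 37 °C for at least 48 hr. Growth read as ATP-dependent luminescence (CellTiter-Glo, 30 min at RT).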
TDP1 cell CPT – growth inhibition of DT40 Tdp1-/-;hTDP1 cells with camptothecin (screen for TDP1 inhibitors); Potency, µM (highest dose often 46.2 µM), for the others: at the highest dose activity change, negative = growth inhibition, hits mostly inhibitors; hit rate 12% among 420,000; chicken DT40 Tdp1-/-;hTDP1 cells + 20 nM CPT, ATP luminescence, 48 h; further: potency means the concentration at half of the fitted maximal effect; nearly all actives have a fitted effect of over 55% in size
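Chicken DT40 Tdp1-/- cells stably complemented with human TDP1 were seeded at 400 cells/well in medium containing 20 nM camptothecin, exposed to pin-transferred compounds, and grown at 37 °C for at least 48 hr. Viability was read as ATP luminescence.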
ELG1 repair inh – blocks ELG1-dependent DNA repair in HEK293T cells; HEK293T ELG1-luciferase reporter, luminescence, 16 h; DNA damage induced by 5-fluorouridine; Potency, µM (titrated, usually from 46.1 µM), inactives show at the top dose activity change, negative = inhibition, most hits filed as inhibitors; hit rate 2.3% among 330,000; further: potency means the concentration at half of the fitted maximal effect; nearly all actives have a fitted effect of over 55% in size
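Reporter activity after DNA damage by 5-fluorouridine is monitored. Compound-treated cells incubate 16 hr at 37 °C, then ONE-Glo is added for 30 min before luminescence reading.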
RORgamma inh – blocks mouse ROR gamma transcriptional activity. Drosophila S2 Gal4-RORgamma UAS-luciferase reporter, 20 h. Potency, µM (top dose mostly 53.6 µM), for inactives: at the highest dose activity change, negative = inhibition, most hits filed as inhibitors. hit rate 5.4% among 310,000. AID 2551. P51450; further: potency means the concentration at half of the fitted maximal effect; nearly all actives have a fitted effect of over 60% in size
Target sequence (P51450 whole entry, looked up, the tested form may be a part): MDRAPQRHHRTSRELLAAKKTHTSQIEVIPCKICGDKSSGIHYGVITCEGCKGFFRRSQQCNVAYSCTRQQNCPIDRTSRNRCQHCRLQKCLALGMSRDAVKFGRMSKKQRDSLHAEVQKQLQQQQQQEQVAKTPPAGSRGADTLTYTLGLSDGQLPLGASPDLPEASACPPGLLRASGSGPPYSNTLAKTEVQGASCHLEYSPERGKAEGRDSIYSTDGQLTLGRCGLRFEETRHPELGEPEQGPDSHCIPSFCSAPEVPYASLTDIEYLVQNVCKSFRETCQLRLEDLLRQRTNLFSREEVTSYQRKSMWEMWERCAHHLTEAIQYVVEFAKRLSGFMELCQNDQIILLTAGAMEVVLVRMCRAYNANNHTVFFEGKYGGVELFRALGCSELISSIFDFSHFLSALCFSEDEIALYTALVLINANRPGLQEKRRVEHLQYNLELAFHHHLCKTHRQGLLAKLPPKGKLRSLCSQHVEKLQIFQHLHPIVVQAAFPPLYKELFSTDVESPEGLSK
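In this cell-based reporter format, copper sulfate (700 uM final) drives Gal4–ROR gamma fusion expression from a metallothionein promoter in Drosophila Schneider cells; compounds preincubated 1 hr, reporter read after 20 hr at ambient temperature.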
VP16 counter – Gal4-VP16 reporter inhibition counter-screen. Drosophila S2 Gal4-VP16 UAS-luciferase, luminescence, 20 h. Potency, µM (top dose mostly 53.6 µM), inactives show top-dose activity, negative = inhibition, hits mostly inhibitors. hit rate 3.5% among 310,000. AID 2546;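 further: Gal4-VP16 expression switched on by copper sulfate through the metallothionein promoter; potency means the concentration at half of the fitted maximal effect; nearly all actives have a fitted effect of over 50% in size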
IL1B secr inh – blocks inflammasome-driven IL-1 beta release; activity change, % at 57.5 µM; hit rate 4.7% among 360,000; THP-1 LPS/ATP IL-1B secretion, AlphaLISA, 16 h; stronger effect = lower value; AID 743279; in the data active means activity change below about -50%; inconclusive means mostly about -30% to -49%
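THP-1 cells pretreated 1 hr with compounds (up to 57.5 uM final), then stimulated with LPS (250 ng/mL final) plus ATP (1.25 mM final); secreted IL-1B measured by AlphaLISA after 16 hr, decreased signal indicating inhibition.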
An asterisk follows results filed as active; i = inactive; u = inconclusive; x = no result given. Only some compounds are listed: those with a hit (about 21% of all), similar ones and a draw of the others. Unless noted, the call rests on the fitted dose curve; in most records, active means well fitted curve in the direction sought with a large enough effect; inconclusive means small, poorly fitted or top-dose-only effect, or another doubt; inactive means no such curve, though single readings can be large; an effect the other way counts as inactive or inconclusive. On the % scale 0 is the no-effect control and ±100 the full control effect.

SMILES	TDP1 cell noCPT	TDP1 cell CPT	ELG1 repair inh	RORgamma inh	VP16 counter	IL1B secr inh
O=C(NC(=S)NNC(=O)[C@H]1C[C@@H]1c1ccccc1)c1ccc(F)cc1	13µM*	14.6µM*	u	10µM*	u	66.7
CC(=O)Nc1ccc(S(=O)(=O)NCCC(=O)OCC(=O)c2cc(C)ccc2C)cc1	-21.2%	0.4%	1.4%	x	x	-15.2
COc1ccc(NC2=C(c3ccc(OC)cc3)C(=O)c3ccccc32)cc1	u	3.66µM*	-5.7%	-34.0%	u	0.0
CCN(CC)S(=O)(=O)c1ccc2oc(SCC(=O)Nc3cc(C)on3)nc2c1	0.731µM*	0.651µM*	10.3µM*	x	x	-13.8
CCOc1ccccc1CNC(=O)c1ccc(CS(=O)Cc2cccc(Cl)c2)o1 (stereo unspecified)	20.6µM*	u	x	x	x	x
O=C(CSCc1ccccc1)N1CCN(S(=O)(=O)c2cccc(F)c2)CC1	-23.5%	-0.2%	13.9%	x	x	8.3
O=S(=O)(NCCNC/C=C/c1ccc(Br)cc1)c1cccc2cnccc12	23.6µM*	18.7µM*	x	x	x	x
CCCOc1ccc(C2=CC(=O)C[C@H](c3ccc(OC)cc3)C2)cc1	u	u	10.3%	x	x	-10.3
CC(=O)N1CCC2(CC1)CN(Cc1cc(C(F)(F)F)cc(C(F)(F)F)c1)C2	-15.6%	-0.3%	x	0.7%	6.2%	x
Cc1ccc(S(=O)(=O)N2CCOCC2)cc1C(=O)OCC(=O)N1CCc2ccccc2C1	23.1µM*	u	u	u	-15.8%	16.7
OCC1(CCOc2ccccc2)CCN(Cc2ccccc2OC(F)F)CC1	u	-26.5%	1.3%	-22.6%	4.9%	-79.2*
O=C(CCCCCBr)N1CCC(CC2CC(c3ccc(Cl)cc3)=NO2)(C(=O)NCC2CCCCC2)CC1 (stereo unspecified)	u	-28.8%	-28.6%	u	-0.7%	-18.5
Cc1c(C(=O)Nc2ccc(Nc3ccccc3)cc2)cccc1[N+](=O)[O-]	8.2µM*	9.2µM*	u	x	x	u
COC(=O)c1scc(C)c1NC(=O)C1CCCCC1	0.0%	1.5%	0.6%	-11.7%	1.2%	-3.8
CC(=O)Nc1ccc(-c2csc(NC(=O)C3=COCCO3)n2)cc1	u	u	25.7%	x	x	-11.4
CC(C)CNc1ncnc2c1ncn2[C@H]1CN(Cc2cccc3ccccc23)C[C@@H](CO)O1	u	18.4µM*	x	x	x	-15.5
CNCC[C@H](Oc1ccccc1OC)c1ccccc1	u	u	x	-3.0%	-6.3%	x
COc1ccc(NC(=O)NNC(=O)CCc2ccc(O)c(O)c2)cc1OC	-1.3%	21.3%	4.5%	5.8%	-5.5%	-1.0
O=S(=O)(Cc1ccccc1)Nc1ccccc1	4.3%	6.8%	8.5%	29.3%	-3.2%	-1.1
COc1cc(NC(=O)c2ccc(OCc3c(C)noc3C)c(OC)c2)cc(OC)c1	13µM*	u	20.6µM*	x	x	-22.5
CCOC(=O)c1csc(-c2ccc(COC(=O)c3ccccc3)o2)n1	-2.2%	-10.2%	x	x	x	22.3
Cc1nnc(N2CCC(C(=O)NCCc3ccccc3)CC2)c2nn(-c3ccccc3)c(C)c12	25.9µM*	u	x	x	x	x
C/C(=N\Nc1ccc(C#N)cc1[N+](=O)[O-])c1ccc(C)o1	-10.9%	0.3%	u	u	-3.0%	-13.0
COc1ccccc1-c1cc(Nc2ccn[nH]2)ncn1	u	u	x	-8.1%	29.7%	x
Cc1c(C2(c3cc(C(C)C)c(O)c(Br)c3C)OS(=O)(=O)c3ccccc32)cc(C(C)C)c(O)c1Br	-7.0%	-1.0%	x	x	x	x
SMILES	TDP1 cell noCPT	TDP1 cell CPT	ELG1 repair inh	RORgamma inh	VP16 counter	IL1B secr inh
O=C(CN1CCN(S(=O)(=O)c2ccc(Cl)c(C(F)(F)F)c2)CC1)NC(=O)NC1CCCCC1	u	20.6µM*	x	x	x	-14.8
Cn1nc(-c2ccccc2)nc1-c1ccccc1	-27.4%	u	u	x	x	24.0
O=C(Nc1ccc(C(O)(C(F)(F)F)C(F)(F)F)cc1)c1ccc(Cl)c([N+](=O)[O-])c1	18.4µM*	11.6µM*	u	-23.5%	u	-100.7*
CCCCNC(=O)C1C(c2ccc(C(F)(F)F)cc2)=Nc2ccccc2N1C(=O)C1CCN(C(C)=O)CC1 (stereo unspecified)	-27.6%	-18.1%	x	x	x	32.2
Cc1ccc(-c2nnc3c4ccccc4c(C)nn23)cc1NC(=O)c1ccccc1	u	0.5%	x	x	x	x
CCc1ccc(C(C)NC(=O)/C=C/c2ccc(Br)cc2)cc1 (stereo unspecified)	-13.9%	u	u	20.9%	-3.1%	0.0
COC(=O)[C@]1(Cc2ccccc2)N[C@H](CN(C)C(C)=O)[C@@H]2C(=O)N(Cc3ccccc3)C(=O)[C@@H]21	4.1%	-6.5%	7.8%	x	x	16.3
Nc1nc2c([nH]c(=O)n2C2OC(CO)C(O)C2O)c(=O)[nH]1 (stereo unspecified)	-0.5%	7.9%	x	4.7%	-11.8%	x
COC(=O)c1c(NC(=O)COc2ccc(C(C)C)cc2)sc2c1CCCC2	23.1µM*	u	x	x	x	x
CCOc1ccccc1-c1cc(C(=O)N/N=C/c2cccnc2)c2ccccc2n1	1.46µM*	u	x	x	x	-5.9
COc1cc(C(=O)Nc2sc3c(c2C#N)CCCC3)c(Br)c(OC)c1OC	3.26µM*	u	x	x	x	x
COc1ccc(Nc2nc3cc(-c4ccsc4)sc3c(=O)n2C)cc1OC	u	13µM*	x	x	x	13.6
Cc1cccc(-c2n[nH]nc2C2=CC(=O)CC(C)(C)C2)c1	u	-9.5%	x	x	x	-8.2
COc1ccc(OC)c(CCNC(=O)c2ccc(CS(=O)Cc3cccc(Cl)c3)o2)c1 (stereo unspecified)	20.6µM*	23.1µM*	u	3.8%	-7.0%	-7.4
COC(=O)[C@@]1(Cc2ccc(F)cc2)[C@H]2c3cc(C(=O)N4CCCC4)n(C)c3C[C@H]2CN1C(=O)c1ccccc1	16.4µM*	23.1µM*	x	x	x	-53.6*
CC(=O)Nc1cncc(-c2cnn(CC(C)C)c2)n1	-12.0%	-20.1%	x	x	x	0.5
O=C(c1ccccc1)N1CCN(c2cc(Cl)nc3cc(-c4cccc(Cl)c4)nn23)CC1	4.61µM*	16.4µM*	x	x	x	-18.4
Cc1cnc(C(=O)Nc2ccc(-n3cnnn3)cc2)cn1	u	18.4µM*	u	15.8%	2.1%	8.7
CCOC(=O)C1(C)CCCN(C(=O)c2cc(C)oc2C)C1 (stereo unspecified)	u	u	x	x	x	12.3
